A selection: hits, their analogues and other compounds. The true share with any hit is near 2.9%.
PLCb3 inh: blocks human PLC-beta3 enzyme activity | Q01970 | Purified PLC-beta3, fluorogenic substrate, fluorescence | inhibition, % at 12.2 µM | 370,000 compounds, 0.18% hits | AID 720704; in the data active = inhibition above about 11%
KLK7 zymogen act: proKLK7 (human) activation, primary screen. 370,000 compounds, 0.9% hits. purified proKLK7, EDANS-DABCYL substrate fluorescence; 100% is mature enzyme control, 0% vehicle. activation, % at 7 µM. P49862;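 active = activation above the mean of all tested compounds plus 3 SD, computed per campaign excluding outliers beyond control limits, cut at about 13% in these data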
ADAM10 inh: ADAM10 inhibition, QFRET primary screen; O14672; recombinant ADAM10, EDANS/DABCYL FRET peptide cleavage, 3 h; inhibition, % at 7 µM; 370,000 compounds, 0.62% hits; AID 720582;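 active = inhibition above a per-campaign cutoff equal to the mean of compounds falling between control-based bounds plus 3 SD, cut at about 20% in these data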
PLC-gamma1 inh: blocks human PLC-gamma1 enzyme activity. P19174. purified PLC-gamma1, fluorogenic substrate, fluorescence. 370,000 compounds, 0.84% hits. AID 720700. inhibition, % at 12.2 µM; in the data active = inhibition above about 9.5%
ADAM17 inh: ADAM17 inhibition, QFRET primary screen | P78536 | recombinant ADAM17, EDANS/DABCYL FRET peptide cleavage | inhibition, % at 6.95 µM | 370,000 compounds, 0.83% hits | AID 720648;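 active = inhibition above the mean of compounds lying between control limits plus 3 SD, set per campaign, cut at about 8.5% in these data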
proKLK7 act conf: proKLK7 activation, confirmation. shares compounds with KLK7 zymogen act. 3,200 compounds, 68% hits. purified proKLK7, EDANS-DABCYL substrate fluorescence; scaled: vehicle 0, mature enzyme 100. activation, % at 7 µM;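 active = activation, as change over the incubation, above the mean of all tested compounds plus 3 SD, cut at about 13% in these data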
EDANS interfere: counter-screen for kallikrein-7 activators: EDANS-DABCYL optical interference | shares compounds with KLK7 zymogen act | EDANS-DABCYL substrate fluorescence interference, no enzyme, 4 h; solvent 0%, active enzyme control 100% | activation, % at 7 µM | 3,200 compounds, 80% hits | AID 686952;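 active = activation above the all-compound mean plus 3 SD, ignoring values outside control-based bounds, cut at about 4.8% in these data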;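 note: value is the 4 h activation minus the activation read at time zero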
A number is an active result; i = inactive; nt = no result shown.

SMILES | PLCb3 inh | KLK7 zymogen act | ADAM10 inh | PLC-gamma1 inh | ADAM17 inh | proKLK7 act conf | EDANS interfere
COc1cc(/C=C/C(=O)O)cc(OC)c1O | i | 21 | i | i | i | 70 | 79
CCN(CC)CCCNC(=O)c1cc2cc(Cl)ccc2nc1N | i | 17.0 | i | i | i | 25.5 | 24.6
Cc1c(O)c(=O)c2ccccc2n1C | i | 92.1 | i | i | i | 72.9 | 64.3
Cc1cccc(C2Nc3ccccc3C(=O)N2c2ccc(F)cc2)n1 (stereo not given) | i | 28 | i | i | i | 23 | 21
CC(=O)c1ccc(N2CCN(C(=O)c3cc(C)on3)CC2)cc1 | i | i | i | i | i | nt | nt
COc1ccc2c(c1)c1ncn(CCN3CCNCC3)c(=O)c1n2C | i | 25 | i | i | i | 18 | 17
CN(C)Cc1c(O)ccc2c(-c3ccccc3)cc(=O)oc12 | i | 13 | i | i | i | 26 | 25
COc1ccc(C(CNC(=O)c2cc(F)c(F)c(F)c2F)N2CCOCC2)cc1 (stereo not given) | i | i | i | i | i | nt | nt
COc1ccc(OC)c2c1C(=O)C(Cl)=C(Cl)C2=O | i | i | i | i | i | nt | nt
CC[C@@H]1CN(C)[C@H]2Cc3c([nH]c4ccccc34)C(=O)C[C@@H]1[C@@H]2C(=O)OC | i | 17 | i | i | i | i | 5.2
O=C(O)/C=C\C(=O)NCc1ccccc1 | i | i | i | i | i | nt | nt
COc1ccc(OC)c(/C=N/NC(=O)CC(=O)NC2CCCCC2)c1 | i | 29 | i | i | i | i | 23
CCCCc1cc(=O)oc2c(CN3CCN(C)CC3)c(O)ccc12 | i | 53 | i | i | i | 70 | 75
COc1ccc(-c2csc3ncnc(N4CCN(C(=O)c5ccco5)CC4)c23)cc1 | i | i | i | i | i | nt | nt
O=C1NC[C@@H](Cc2cccc3ccccc23)N(CCc2cc(C(F)(F)F)cc(C(F)(F)F)c2)C1=O | i | i | i | i | i | nt | nt
COc1cccc2sc3cc(NCc4ccc5c(c4)OCO5)ccc3c(=O)c12 | i | 42 | i | i | i | 47 | 46
CC(=O)Nc1cccc2c1Cc1cc([N+](=O)[O-])ccc1-2 | i | i | i | i | i | nt | nt
CC(=O)C1=C(c2ccccc2)NC(=O)NC1c1cccs1 (stereo not given) | i | i | i | i | i | nt | nt
O=c1cc(CN2CCc3ccccc32)c2ccc(O)cc2o1 | i | 18.8 | i | i | i | 40.8 | 45.1
CN(CC(=O)NC(=O)NCc1ccco1)Cc1nc2ccccc2c(=O)[nH]1 | i | i | i | i | i | nt | nt
CCOC(=O)c1sc(NC(=S)NC(=O)C2CCCC2)cc1C | i | i | i | i | i | nt | nt
Cc1cc(C)c2nc3nc(C)c(C)cc3c(N)c2c1 | i | 50.2 | i | i | i | 34.3 | 41.0
CCc1noc(C)c1C(=O)N1CCN(S(=O)(=O)c2cc(C)ccc2C)CC1 | i | i | i | i | i | nt | nt
CCCCN(CC)CCCNC(=O)c1cc2c(=O)[nH]c3ccccc3c2s1 | i | 15 | i | i | i | i | 6.2
Cc1ccc(O)c(C(=O)C=Cc2ccccc2)c1 | i | 13 | i | i | i | 34 | 34
SMILES | PLCb3 inh | KLK7 zymogen act | ADAM10 inh | PLC-gamma1 inh | ADAM17 inh | proKLK7 act conf | EDANS interfere
Cc1cccc(N=c2oc3cc(O)ccc3cc2C(N)=O)c1 | i | 53 | i | i | i | 27 | 27
Cc1ccc(S(=O)(=O)N2C(=O)[C@@H]3Cc4ccccc4CN3C2=O)cc1 | i | i | i | i | i | nt | nt
COc1cccc(NC(=O)NNC(=O)CCc2ccc(O)c(O)c2)c1 | i | 19 | i | i | i | 13 | 16
CC(=O)N(CN1C(=O)c2ccccc2C1=O)c1ccccc1 | i | i | i | i | i | nt | nt
CCOC(=O)C1(Cc2cccc(Cl)c2)CCCN(C(=O)c2ccnn2C)C1 (stereo not given) | i | i | i | i | i | nt | nt
CSc1nnc(-c2cc3c(s2)-c2ccccc2CC3)o1 | i | i | i | i | i | nt | nt
Cc1oc2cc(O)ccc2c(=O)c1Oc1ccc(F)cc1 | i | i | i | i | i | nt | nt
O=C(COC(=O)c1ccc(O)cc1)Nc1cc(C(F)(F)F)ccc1N1CCOCC1 | i | i | i | i | i | nt | nt
COC(=O)c1cc(N=CC2=C(O)CC(C)(C)CC2=O)cc(C(=O)OC)c1 | i | 25 | i | i | i | 47 | 45
COc1ccc(OC)c(/C=N/NC(=O)C(=O)N2CCCC2)c1 | i | 59 | i | i | i | 48 | 46
N#CC1=C(N)C(C#N)(C#N)C(c2ccncc2)C2CN(C(=O)OCc3ccccc3)CC=C12 (stereo not given) | i | 17 | i | i | i | 36 | 35
CCCCN(CC)CCNC(=O)c1cc2c(=O)[nH]c3ccc(C)cc3c2s1 | i | 16 | i | i | i | i | i
COc1ccccc1OCc1cc(C(=O)N2CCN(C)C(c3ccccc3)C2)no1 (stereo not given) | i | i | i | i | i | nt | nt
N#Cc1nc(-c2ccccc2)oc1NCCN1CCCCC1 | i | 40 | i | i | i | i | 10
COc1cc(NC(=O)C2CCCN(S(=O)(=O)c3cccs3)C2)cc(OC)c1 (stereo not given) | i | i | i | i | i | nt | nt
COc1ccc(NC(=S)NNC(=O)c2cccs2)cc1 | i | 20.7 | i | i | i | i | 8.5
O=C(NC(c1ccccc1)c1cc(Cl)c2cccnc2c1O)c1cccnc1 (stereo not given) | i | i | i | i | i | nt | nt
Cc1c(Cc2ccccc2)c(=O)oc2cc(O)cc(O)c12 | i | 55.2 | i | i | i | 63.5 | 76.2
O=C(COC(=O)c1cc(Br)ccc1O)NNC(=O)c1ccc(Cl)cc1 | i | 17 | i | i | i | 20 | 19
Cc1cc(C(F)F)n2ncc(C(=O)NCc3ccccc3C(F)(F)F)c2n1 | i | i | i | i | i | nt | nt
Nc1ccc(-c2nnc(-c3ccc(N)cc3)o2)cc1 | i | 18 | i | i | i | 36 | 44
COc1cccc(CN(C)Cc2cc(=O)oc3cc(O)c(Cl)cc23)c1 | i | 37.7 | i | i | i | 27.9 | 36.8
O=C(COC(=O)c1cc2ccccc2cc1O)Nc1ccccc1F | i | 14 | i | i | i | 15 | 13
Cc1cc(=O)oc2cc(OC(=O)c3nn(C(C)C)c(=O)c4ccccc34)ccc12 | i | 45.7 | i | i | i | 69.8 | 79.0
CCOc1cc(C(c2c(C)[nH][nH]c2=O)c2c(C)[nH][nH]c2=O)ccc1OCc1ccc([N+](=O)[O-])cc1 | i | i | i | i | i | nt | nt
O=C(CSc1n[nH]c(-c2ccccc2)n1)Nc1ccc(F)cc1F | i | i | i | i | i | nt | nt
